This passage reports inhibition results from ChEMBL document CHEMBL5606460, “ASAP - DENV-2 NS2B-NS3 protease fluorescence single point” (2024).

For this experiment, the target named is Genome polyprotein (dengue virus type 2) (UniProt P29990).
The mark [1] stands for this setting: Thailand/16681/1984, Concentration 25.0 uM, Number of replicates 1.0.

In all, about 2,000 compounds went through this assay and about 110 (5.5%) showed an effect of 50% or more. Only a selection was taken, and strong results are over-represented in it overall.

For `Cc1cc(CO)c2cccc(Cc3ccccc3NC(=O)[C@@H](N)CC(N)=O)c2n1`, the inhibition runs as follows: (Thailand/16681/1984, Concentration 49.95 uM, Number of replicates 2.0, Standard deviation 0.9388389208439332 %) 28.9%; (Thailand/16681/1984, Concentration 99.9 uM, Number of replicates 2.0, Standard deviation 1.1783962129832455 %) 59.7%.
With `Cc1cc(CO)c2cccc(Cc3ccccc3NC(=O)[C@H](N)CCO)c2n1`, the inhibition is -2.49% (Thailand/16681/1984, Concentration 49.95 uM, Number of replicates 2.0, Standard deviation 1.1804730410904682 %) and -0.758% (Thailand/16681/1984, Concentration 99.9 uM, Number of replicates 2.0, Standard deviation 1.1029287785847963 %).
For `Cc1cc(CO)c2cccc(NC(=O)[C@@H](N)CCN)c2n1`, the inhibition is -1.14% (Thailand/16681/1984, Concentration 49.95 uM, Number of replicates 2.0, Standard deviation 3.3658560886244877 %) and -5.81% (Thailand/16681/1984, Concentration 99.9 uM, Number of replicates 2.0, Standard deviation 3.0766976877592507 %).
`Cc1cc(Cl)c2cccc(NC(=O)CCN)c2n1`: the inhibition runs as follows: (Thailand/16681/1984, Concentration 49.95 uM, Number of replicates 2.0, Standard deviation 0.0008200090846279543 %) 99.2%; (Thailand/16681/1984, Concentration 99.9 uM, Number of replicates 2.0, Standard deviation 0.04112992935002318 %) 98.9%.
With `Cc1cc(CO)c2cccc(Nc3cc(C)on3)c2n1`, the inhibition came to 1.66% (Thailand/16681/1984, Concentration 49.95 uM, Number of replicates 2.0, Standard deviation 1.3194982141200182 %) and 2.71% (Thailand/16681/1984, Concentration 99.9 uM, Number of replicates 2.0, Standard deviation 1.2714193652686099 %).
In the case of `Cc1cc(CO)c2cccc(NC(=O)[C@@H](N)CC(N)=O)c2n1`, the inhibition (Thailand/16681/1984, Concentration 49.95 uM, Number of replicates 2.0, Standard deviation 1.8295341709834483 %) is -3.67% and the inhibition (Thailand/16681/1984, Concentration 99.9 uM, Number of replicates 2.0, Standard deviation 6.049352845396267 %) was -1.2%.
`Cc1nc(Cl)c(NC(=O)C2CCN(c3ccc(C=O)cc3)CC2)c(Cl)n1`: the inhibition under setting [1] stood at 12.8%.
As for `CC(C)(CO)NC(=O)c1cc(Cl)cc(NC(=O)Cn2cnccc2=O)c1`, the inhibition (Thailand/16681/1984, Concentration 49.5 uM, Number of replicates 2.0, Standard deviation 0.3718016272993385 %) is -3.9%; the inhibition (Thailand/16681/1984, Concentration 99.01 uM, Number of replicates 2.0, Standard deviation 1.0416819516575477 %) is -5.97%; the inhibition (Thailand/16681/1984, Concentration 198.0 uM, Number of replicates 2.0, Standard deviation 1.29652000519297 %) was -5.4%.
As for `O=Cc1ccc(N2CCC(C(=O)N3CCN(C(=O)C(F)(F)F)CC3)CC2)cc1`, the inhibition under setting [1] was 8.59%.
As to `Cc1n[nH]c(CC(=O)N2CCC[C@H](n3cnc(C(N)=O)n3)C2)n1`, the inhibition (Thailand/16681/1984, Concentration 49.5 uM, Number of replicates 2.0, Standard deviation 0.8615620840433298 %) is -1.22%; the inhibition (Thailand/16681/1984, Concentration 99.01 uM, Number of replicates 2.0, Standard deviation 0.2938998370290156 %) was -1.99%; the inhibition (Thailand/16681/1984, Concentration 198.0 uM, Number of replicates 2.0, Standard deviation 1.103757347430939 %) is -0.94%.
For the molecule `Cn1cc(NC(=O)c2ccccc2C(F)(F)F)c(-c2cnn(C)n2)n1`, the inhibition runs as follows: (Thailand/16681/1984, Concentration 49.5 uM, Number of replicates 2.0, Standard deviation 0.32036291597833877 %) -2.97%; (Thailand/16681/1984, Concentration 99.01 uM, Number of replicates 2.0, Standard deviation 1.175972600606475 %) -3.46%; (Thailand/16681/1984, Concentration 198.0 uM, Number of replicates 2.0, Standard deviation 1.0582279614459547 %) -3.2%.
On to `O=Cc1ccc(N2CCC(C(=O)Nc3ccc4scnc4c3)CC2)cc1`, for which the inhibition under setting [1] is 13%.
Regarding `O[C@]1(C(F)(F)F)CC[C@H](CNCc2nnc3ccccn23)CC1`, the inhibition came out at 4.51% (Thailand/16681/1984, Concentration 49.5 uM, Number of replicates 2.0, Standard deviation 2.244095461971029 %); 4.61% (Thailand/16681/1984, Concentration 99.01 uM, Number of replicates 2.0, Standard deviation 1.4092400656614155 %); 1.75% (Thailand/16681/1984, Concentration 198.0 uM, Number of replicates 2.0, Standard deviation 2.783814769891106 %).
With `CCc1nc([C@@H](C)NC(=O)c2ccc(O)c(NC(=O)c3ccncc3F)c2C)n[nH]1`, the inhibition is -3.94% (Thailand/16681/1984, Concentration 49.5 uM, Number of replicates 2.0, Standard deviation 0.640305880758115 %); -3.61% (Thailand/16681/1984, Concentration 99.01 uM, Number of replicates 2.0, Standard deviation 0.7647439452243474 %); -3.27% (Thailand/16681/1984, Concentration 198.0 uM, Number of replicates 2.0, Standard deviation 1.5490355987880475 %).
Consider `Cc1cn2nnc(C(=O)N[C@H]3CCCCn4c3n[nH]c4=O)c2c(=O)[nH]1`, for which the inhibition reads like this: (Thailand/16681/1984, Concentration 49.5 uM, Number of replicates 2.0, Standard deviation 0.2359641679366373 %) -0.501%; (Thailand/16681/1984, Concentration 99.01 uM, Number of replicates 2.0, Standard deviation 0.10523355791430405 %) -0.563%; (Thailand/16681/1984, Concentration 198.0 uM, Number of replicates 2.0, Standard deviation 0.06258385535382655 %) -1.4%.
Take `O=Cc1ccc(N2CCC(C(=O)Nc3nnc(C(F)(F)F)s3)CC2)cc1`: under setting [1], the inhibition is 12.7%.
On to `O=Cc1ccc(N2CCC(C(=O)N3CCNC(=O)C34CCCCC4)CC2)cc1`, for which the inhibition under setting [1] was 13.7%.
Still for that read-out and setting: as for `CCCCN(Cc1ccc(F)cc1)C(=O)C1CCN(c2ccc(C=O)cc2)CC1`, the figure is 16.4%.
With `COc1cc(C(=O)Nc2cnc3ccccc3c2)nc(N2CCNCC2)n1`, the inhibition (Thailand/16681/1984, Concentration 49.5 uM, Number of replicates 2.0, Standard deviation 9.540542197549359 %) stood at 4.46%; the inhibition (Thailand/16681/1984, Concentration 99.01 uM, Number of replicates 2.0, Standard deviation 4.349736840709832 %) stood at 6.31%; the inhibition (Thailand/16681/1984, Concentration 198.0 uM, Number of replicates 2.0, Standard deviation 5.514135579540427 %) turned out to be 7.41%.
Consider `O=Cc1ccc(N2CCC(C(=O)N3CCCN(c4ccc(C(F)(F)F)cn4)CC3)CC2)cc1`, for which, under setting [1], the inhibition is 9.22%.
With `Cc1cc(CO)c2cccc(Cc3cccc(NC(=O)c4cc(C(=O)O)[nH]n4)c3)c2n1`, the inhibition was 4.13% (Thailand/16681/1984, Concentration 49.95 uM, Number of replicates 2.0, Standard deviation 0.024232414845035546 %) and 7.91% (Thailand/16681/1984, Concentration 99.9 uM, Number of replicates 2.0, Standard deviation 0.7422093740247248 %).
As for `COCc1cc(-c2ccccc2C(=O)Nc2cnn(C)c2)ccn1`, the inhibition is -5.45% (Thailand/16681/1984, Concentration 49.5 uM, Number of replicates 2.0, Standard deviation 1.4111132401966338 %); -5.34% (Thailand/16681/1984, Concentration 99.01 uM, Number of replicates 2.0, Standard deviation 1.6255328031848963 %); -4.12% (Thailand/16681/1984, Concentration 198.0 uM, Number of replicates 2.0, Standard deviation 0.730186058256325 %).
As to `O=Cc1ccc(N2CCC(C(=O)NCC(=O)Nc3ccc(F)c(F)c3)CC2)cc1`, the inhibition under setting [1] was 14.1%.

For orientation: inhibition means the relative decrease from the control value, in per cent.
